HPGD inh: inhibitors of human 15-hydroxyprostaglandin dehydrogenase (HPGD) | P15428 | purified HPGD, NADH fluorescence kinetic, PGE2 substrate | Potency, µM, for inactives: at the top dose activity change, negative = inhibition, most hits filed as inhibitors | hit rate 4.3% among 150,000 | AID 894
Target sequence (P15428 whole entry, looked up): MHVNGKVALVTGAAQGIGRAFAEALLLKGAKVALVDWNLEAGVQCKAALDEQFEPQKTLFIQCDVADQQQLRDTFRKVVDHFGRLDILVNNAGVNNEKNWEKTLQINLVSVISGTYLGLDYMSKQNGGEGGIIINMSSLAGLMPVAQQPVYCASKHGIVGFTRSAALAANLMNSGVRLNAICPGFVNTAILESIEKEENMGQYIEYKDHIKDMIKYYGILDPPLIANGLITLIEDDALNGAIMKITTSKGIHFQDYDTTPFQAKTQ
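20 nM HPGD preincubated 15 min at room temperature with compound in 50 mM Tris-HCl pH 8, 0.01% Tween 20. Started with 1 mM NAD+ and 30 uM prostaglandin E2; NADH fluorescence (360/450 nm) read 5 times over 30-s intervals, last minus first.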
ALDH1A1 block: inhibitors of human aldehyde dehydrogenase 1A1; P00352; Purified ALDH1A1, NADH fluorescence, propionaldehyde substrate; Potency, µM (highest dose often 75.3 µM), for inactives: top-dose activity, negative = inhibition, most hits filed as inhibitors; hit rate 7.3% among 220,000; AID 1030;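 further: plate controls were no enzyme wells and a reference inhibitor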
Target sequence (P00352 whole entry, looked up): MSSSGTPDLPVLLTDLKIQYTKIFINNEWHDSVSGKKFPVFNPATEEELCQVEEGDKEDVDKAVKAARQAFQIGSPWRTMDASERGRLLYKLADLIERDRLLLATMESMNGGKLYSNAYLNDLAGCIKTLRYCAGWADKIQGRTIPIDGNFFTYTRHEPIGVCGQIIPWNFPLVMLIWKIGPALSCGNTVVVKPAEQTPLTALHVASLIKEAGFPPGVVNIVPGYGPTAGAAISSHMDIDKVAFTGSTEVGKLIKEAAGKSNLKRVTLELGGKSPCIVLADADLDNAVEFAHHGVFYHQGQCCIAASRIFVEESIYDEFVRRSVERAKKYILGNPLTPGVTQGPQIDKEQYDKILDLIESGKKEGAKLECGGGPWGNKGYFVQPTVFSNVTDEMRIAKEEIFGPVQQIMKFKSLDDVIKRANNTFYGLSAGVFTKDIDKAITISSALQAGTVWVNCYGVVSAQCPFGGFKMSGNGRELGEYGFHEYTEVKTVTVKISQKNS
LMNA splice mod: LMNA splicing modulation; Potency, µM (highest dose often 46.1 µM), for inactives: at the top dose ratio change, negative = inhibition, usual class: inhibitors; hit rate 0.01% among 200,000; HeLa LMNA splicing GFP/RFP minigene ratio, 48 h; active means well fitted inhibition curve with a large enough effect in the signal ratio, with a control signal flat, not every such curve was filed as active; inconclusive means small, poorly fitted or top-dose-only effect, or effect the other way, or a change in a side signal; the % refers to the signal ratio
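Read-out is the ratio of GFP to DsRed2 object intensity, acquired by 488 nm laser-scanning cytometry on HeLa lamin A-EGFP minigene reporter cells. Compound incubation 48 hrs at 37 °C in Opti-MEM with 2% FBS; DMSO 0.5% final.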
IMPase Li inh: cell-permeable IMPase inhibitors with lithium potentiation | CHO-M1 cells, IP1 TR-FRET (IP-One), carbachol + lithium | Potency, µM (highest dose often 59.4 µM), for the others: at the top dose activity, negative = IMPase inhibition, actives largely listed as inhibitors | hit rate 0.35% among 210,000; active means well fitted curve in the direction sought with a large enough effect; inconclusive means small, poorly fitted or top-dose-only effect, or another doubt; inactive means no such curve, though single readings can be large; an effect the other way counts as inactive or inconclusive;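 further: IP1 builds up when IMPase is blocked and the TR-FRET signal falls; plate controls were basal vehicle for no effect and high inhibitor control for full effect; nearly all actives have a fitted effect of over 50% in size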
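Lithium-sensitised IP1 accumulation assay; M1-expressing CHO cells treated 30 min at 37C with compound. Competitive antibody detection by time-resolved FRET followed a 10 min room-temperature lysis step.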
KinaseGlo FLuc: counter-screen: inhibitors of Kinase-Glo firefly luciferase. Q27757. Kinase-Glo luciferase, ATP luminescence, 8 min. Potency, µM (highest dose often 38.3 µM), inactives show top-dose activity change, negative = inhibition, usual class: inhibitors. hit rate 0.28% among 200,000; active means well fitted curve in the direction sought with a large enough effect; inconclusive means small, poorly fitted or top-dose-only effect, or another doubt; inactive means no such curve, though single readings can be large; an effect the other way counts as inactive or inconclusive; further: nearly all actives have a fitted effect of over 60% in size
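Compounds were added to a substrate mix at pH 7.2 (50 mM imidazole, 10 uM ATP, within the enzyme's linear range), followed by Kinase-Glo detection reagent; luminescence was measured after 8 minutes at ambient temperature.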
Active calls of the source: *; ? = inconclusive; nt = not tested or not shown; [ ] = another dose, or the depositor's remark. Hits are enriched below; roughly 9% of the tested compounds scored in any of these assays. Unless noted, the call rests on the fitted dose curve; in most records, active means well fitted inhibition curve with a large enough effect (not every such curve was filed as active); inconclusive means small, poorly fitted or top-dose-only effect, or another doubt; inactive means no such curve, though single readings can be large or run the other way. Unless noted, on the % scale 0 is the no-effect control and ±100 the full control effect; potency means the concentration at half of the fitted maximal effect.

SMILES | HPGD inh | ALDH1A1 block | LMNA splice mod | IMPase Li inh | KinaseGlo FLuc
COc1ccc(C2N(c3ccc(OC)cc3)C(=O)C3CCCN32)cc1 (stereo not drawn) | -8% | ? | 0% | 11%[38.3 µM] | 0%
CCOC(=O)c1cnc2sc3c(n2c1=O)CCCC3 | ? | ? | ? | 3%[38.3 µM] | -2%
O=C(CSc1ccc2nnc(-c3ccc(Cl)cc3)n2n1)N1CCCc2ccccc21 | ? | -8% | -20% | ? | -1%
COc1ccc(-n2c(=O)/c(=C\c3cccs3)s/c2=C(/C#N)C(=O)N2CCN(C)CC2)cc1 | nt | 7.1µM* | nt | -5% | -4%
CCCCNC(=O)CN1C(=O)c2cccnc2Sc2ccccc21 | nt | nt | -4%[46 µM] | nt | nt
Cc1cc(C)nc(NC=C2C(=O)OC(C)(C)OC2=O)n1 | nt | 4µM* | nt | nt | nt
O=C(Nc1ccc(NC(=S)NC(=O)c2ccccc2F)cc1)c1cccs1 | nt | ? | ? | 12% | -1%
COc1cc(NS(=O)(=O)c2c(C(=O)N3CCCCC3)c(C)n(C)c2C)cc(OC)c1OC | nt | nt | 27%[46 µM] | nt | nt
CC(C)NC(=O)c1onc(CSc2cccc(Cl)c2)c1C(=O)O | -21% | -6% | ? | -6%[38.3 µM] | 2%
CCOC(=O)C1CCN(S(=O)(=O)c2ccc(OC)c(Cl)c2Cl)CC1 | -20% | 6.3µM* | 1% | 16%[38.3 µM] | 2%
Cc1cccc(-c2ccc(C=Nc3c(C)n(C)n(-c4ccccc4)c3=O)o2)c1 | -27% | 11µM* | 6% | -15%[38.3 µM] | -2%
COc1ccc(C(c2c(C)[nH]n(C(N)=S)c2=O)C(C#N)C#N)cc1 (stereo not drawn) | 32µM* | 13µM* | -6% | 13% | 0%
COc1cc2c(cc1NC(=O)Cc1ccc(C)cc1)oc1ccccc12 | ? | ? | -20% | -14% | 1%
COc1ccc(C(=O)N/N=C\c2coc3ccccc3c2=O)cc1 | nt | 3.5µM* | nt | nt | nt
CCOC(=O)c1ccc(NC(=O)CC2SCCNC2=O)cc1 (stereo not drawn) | -4% | 13µM* | ? | 5%[38.3 µM] | -3%
CC(C)C(=O)Nc1ccccc1N1CCN(S(C)(=O)=O)CC1 | 1% | -9% | -4% | 8%[38.3 µM] | 4%
CCCn1c(-c2ccc(F)cc2)nc2c(NCCN3CCSCC3)nc(C)nc21 | -6% | ? | nt | 18% | -1%
Cc1sc(NC(=O)CSc2nnc(C)c(=O)[nH]2)c(C#N)c1C | -17% | 14µM* | 0% | -8%[38.3 µM] | -1%
O=C(NCc1ccc2c(c1)OCO2)C1CCN(S(=O)(=O)c2cccs2)CC1 | -11% | 0.32µM* | -2% | -19%[38.3 µM] | -5%
O=C(COC(=O)C1CC(=O)N(Cc2ccccc2)C1)Nc1ccccc1F (stereo not drawn) | nt | -10% | 4%[46 µM] | -10% | -3%
O=C(c1ccc(Br)s1)N1CCCC1 | 14µM* | -13% | -11% | 11%[38.3 µM] | -3%
COC(=O)c1ccc(-c2ccco2)n1Cc1nc(-c2ccc(OC)c(OC)c2)oc1C | ? | 7.9µM* | ? | 37%[38.3 µM] | -3%
CCOC(=O)c1c(NC(=O)c2cccnc2)sc(C(C)=O)c1C | 13µM* | ? | -7% | 9% | 3%
CCc1c(C)sc2c1CCN(C(=O)Nc1ccccc1C(F)(F)F)C2c1ccccc1 (stereo not drawn) | nt | nt | -26%[46 µM] | nt | nt
Cc1ccc(S(=O)(=O)N2CCN(C(=O)c3cc(=O)[nH]c4ccccc34)CC2)c(C)c1 | -27% | ? | -13% | 22%[38.3 µM] | 0%
SMILES | HPGD inh | ALDH1A1 block | LMNA splice mod | IMPase Li inh | KinaseGlo FLuc
COc1ccc(F)cc1S(=O)(=O)Nc1ccccc1C(=O)O | -10% | -11% | nt | nt | 2%
COC(=O)c1ccc(CSc2nnc(Nc3ccccc3OC)s2)o1 | -21% | 25µM* | ? | -3%[38.3 µM] | 6%
C/C=C/c1ccc(OCCN2C(=O)NC(C)(C)C2=O)c(OC)c1 | -10% | ? | -9% | -12%[38.3 µM] | -4%
CCCC(CCC)C(=O)NC1CC(=O)N(c2ccc3c(c2)OCCO3)C1 (stereo not drawn) | nt | nt | 5%[46 µM] | nt | nt
O=C(OC1Cc2c(O)cc(O)cc2OC1c1cc(O)c(O)c(O)c1-c1c(C2Oc3cc(O)cc(O)c3CC2OC(=O)c2cc(O)c(O)c(O)c2)cc(O)c(O)c1O)c1cc(O)c(O)c(O)c1 (stereo not drawn) | 22µM* | -1% | -5% | -15% | -3%
Cc1nc2cc3nc(C)sc3cc2s1 | 13µM* | 1.8µM* | -6% | -11%[38.3 µM] | -16%
O=C(Nc1nc(-c2cccs2)cs1)c1cccc(S(=O)(=O)N2CCCCC2)c1 | -14% | 1% | ? | 17%[38.3 µM] | -3%
C[N+](C)(N)Cc1csc(-c2ccc(Cl)cc2)n1 | -5% | -6%[13.5 µM] | nt | 3% | -8%[7.66 µM]
CCn1c(SCC(=O)Nc2ccc3c(c2)OCCO3)nnc1-c1ccco1 | -3% | ? | -4% | 18%[38.3 µM] | 3%
CCOC(=O)c1c(-c2cccc([N+](=O)[O-])c2)csc1NC(=O)CCCOc1ccccc1OC | ? | 28µM* | -5% | 20% | 2%
Cc1ccc(-n2ncc3c(NCCCc4ccccc4)ncnc32)cc1 | nt | nt | 0%[46 µM] | nt | nt
COc1ccc2c(c1)c(=O)oc1cc(O)ccc12 | nt | -4% | nt | -10% | nt
OCc1ccccc1N=c1ssnc1Cl | 6.3µM* | 0.89µM* | 11% | 3%[38.3 µM] | -4%
Cc1cc(Nc2cc(F)ccc2C)n2ncnc2n1 | -19% | -16% | -9% | 31%[38.3 µM] | 4%
CC(=O)c1ccc(S(=O)(=O)Nc2cccc(-c3ccc(N4CCCCCC4)nn3)c2)cc1 | nt | nt | -6%[46 µM] | nt | nt
CCc1cccc(NC(=O)CSC2=NS(=O)(=O)c3ccccc32)c1 | 22µM* | ? | 6% | -6%[38.3 µM] | -2%
CC#CCOC(=O)c1c(C)nc2sc3c(c2c1N)CC[C@@H](O)C3 | -11% | 0% | nt | 25% | 2%
CCCN1C(=O)C(NC(=O)c2ccncc2)(C(F)(F)F)C2=C1CC(C)(C)CC2=O (stereo not drawn) | -14% | 7.1µM* | 8% | -11%[38.3 µM] | 7%
CC(C)Cn1c(N)c(C(=O)COC(=O)c2ccccc2F)c(=O)n(C)c1=O | nt | -15% | ? | 20% | 4%
Nc1ccc(O)c(C(=O)O)c1 | 11µM* | ? | ? | 0% | -4%[17.1 µM]
COc1ccc(S(=O)(=O)NCC2CCCN(C(=O)C3CCCC3)C2)cc1 (stereo not drawn) | nt | 3.5µM* | 0%[46 µM] | 11% | 2%
COC(=O)c1ccc(CSc2nnc(Nc3ccc(OC)cc3)s2)o1 | -9% | 0% | 1% | 5%[38.3 µM] | -2%
CCOc1ccc(-n2c(=S)sc3c(=O)[nH]c(SCC(=O)N4CCC(C)CC4)nc32)cc1 | -11% | -5% | 13% | 27%[38.3 µM] | -2%
COc1ccc(-n2nnnc2SCC(=O)Nc2ccc3c(c2)OCCO3)c(OC)c1 | -10% | 7.1µM* | ? | 4%[38.3 µM] | -2%
CCCn1c(NC(=O)c2ccc(Br)cc2)nc2ccccc21 | ? | ? | 2% | 28µM* | -5%
COc1ccc(/C=N/NC(=O)c2cccc([N+](=O)[O-])c2)cc1OS(=O)(=O)c1ccc(C)cc1 | -22% | 13µM* | 17% | 7%[38.3 µM] | 6%
Cc1ccc2cc(C#N)c(SCC(=O)NCc3ccco3)nc2c1 | -16% | ? | 12% | -13%[38.3 µM] | 10%
COc1cc(/C=C2/SC(=S)N(CC3CCCO3)C2=O)ccc1O (stereo not drawn) | 25µM* | 0.14µM* | -4% | 12% | -10%

Source: PubChem
